Results from ChEMBL document CHEMBL4888484, “Replenishing the malaria drug discovery pipeline: Screening and hit evaluation of the MMV Hit Generation Library 1 (HGL1) against asexual blood stage Plasmodium falciparum ,using a nano luciferase reporter read-out” (2022).
Screen size: about 4,800 compounds; about 410 (8.5%) showed an effect of 50% or more. The entries come from a sample that favours strong results as a whole.

These compounds were tested on Plasmodium falciparum (assay: Confirmatory screen in NF54 pLDH assay, in single point, at 2uM, 72h). Settings: timepoint 72 hour.
Assay type: functional, Erythrocyte

| SMILES | % Inhibition |
| --- | --- |
| Cc1nn(-c2ccccc2)c2nc(Cc3ccccc3)nc(N3CCCN(C(=O)NC4CCCCC4)CC3)c12 | 8% |
| COc1ccc(Cl)cc1NC(=O)Cc1c(C)nc2nc(-c3ccccc3C)nn2c1C | 6% |
| CC1CCCC(C)N1C(=O)CN(C)c1cccc2cccnc12 (stereo unspecified) | 4% |
| COc1c[nH]c(C(=O)NC2CCN(Cc3ccccc3)CC2)cc1=O | 1% |
| CC(C)(C)OC(=O)CN(c1cc(F)cc(F)c1)S(=O)(=O)c1ccc2nncn2c1 | -2% |
| O=C(CCc1ccc(Cl)c(C(F)(F)F)c1)N1CC[C@H](N2CCc3ccccc3C2)C1 | 45% |
| Cn1cc2c(n1)CCC[C@@H]2NC(=O)c1cccc(C(=O)NC2CC2)c1 | 0% |
| Cc1cc(C)c(NC(=O)OCc2cccc3cccnc23)c(C)c1 | 80% |
| CCc1nc(C(=O)N2C[C@@H]3CCCN(C(=O)c4coc(CC)n4)[C@@H]3C2)co1 | 0% |
| CN(C)c1nc(CN2CCC[C@H](c3n[nH]c(-c4ccccc4)n3)C2)ns1 | 2% |
| CC(C)N(C)S(=O)(=O)Nc1ccc(Br)cc1O | 9% |
| O=C(N[C@@H](Cn1nccn1)c1ccccc1)c1cc(Br)ccc1Cl | 75% |
| Cc1n[nH]c(C)c1NC(=O)CN1CC(C)OC(C)C1 (stereo unspecified) | -7% |
| CCC(C(=O)Nc1cc(C)on1)(C(F)(F)F)C(F)(F)F | 9% |
| c1cc(-c2nc3cc4ccccc4cc3[nH]2)nc(-c2nc3cc4ccccc4cc3[nH]2)c1 | 97% |
| CCc1ccc(CN2CCC[C@H](c3ncc[nH]3)C2)nc1 | 52% |
| CC(=Cc1cn(C(C)(C)C)nn1)c1nc(C)c(C#N)c(=O)[nH]1 | 10% |
| COc1ccc(C(C)(C)C(=O)N(C)Cc2cn(C)nc2C(C)C)cc1 | 13% |
| Cc1cc(-n2c(C)cc(C(=O)Cn3c(C(F)(F)F)ccc(C(N)=O)c3=O)c2C)no1 | 23% |
| CC(C1Cc2ccccc2O1)N(C)Cc1nccn1S(=O)(=O)N(C)C (stereo unspecified) | -8% |
| COc1ccc(CNc2nc(-c3nnc(-c4ccccc4)o3)nc3ccccc23)cc1 | -3% |
| COc1ccc(CC[C@H](C)NC(=O)NCCCN2CCCC2=O)cc1 | 11% |
| O=C(Cc1c(Cl)cccc1Cl)N1CC[C@]2(CCOC2)C1 | -19% |
| Cc1ccc(Nc2ccc(N3CCNCC3)nn2)nc1 | 58% |
| COc1ccc(F)c(NC(=O)N(CCO)C(C)C)c1 | 10% |
| Cc1cc2nc(C(=O)NC3CCN(Cc4ccccc4)CC3)c(=O)n(C)c2cc1C | -6% |

| SMILES | % Inhibition |
| --- | --- |
| O=C(Nc1ccc(N2CCn3c(nc4cc(Cl)ccc43)C2)cc1)NC1CCCCC1 | -13% |
| CC(C)OC[C@@H](O)CN1CC(C2CCC2)C1 | -19% |
| CCCC1CCC(c2ccc(-c3noc(-c4ccc(O)c(F)c4)n3)cc2)CC1 (stereo unspecified) | 4% |
| Cn1c(=O)c2c(-c3ccc(Cl)cc3)n(-c3cccc4cccc(N)c34)cc2n(C)c1=O | 91% |
| CN1CCC(=O)Nc2cc(C(=O)NCCS(=O)(=O)NCC3CCC3)ccc21 | 6% |
| O=C(O)Cc1cccc(NC(=O)C2C3Cc4ccccc4C32)c1 (stereo unspecified) | 2% |
| CN(C)c1ccc(CNC2CCCCCC2)cc1 | -13% |
| COc1cc(C(=O)Nc2scnc2C)cc(OC)c1OC | 7% |
| COCCCn1c(NS(=O)(=O)c2ccc3ccccc3c2)c(S(=O)(=O)c2ccc(C)cc2)c2nc3ccccc3nc21 | 16% |
| CCOCC(=O)Nc1ccc(OC(F)(F)F)cc1 | -14% |
| CN(C)c1ccc(C2OCC3(CCC4(COC(c5ccc(N(C)C)cc5)OC4)O3)CO2)cc1 (stereo unspecified) | -5% |
| COCCCNC(=O)c1cncc(Br)c1 | -2% |
| Cc1c(NC(=O)c2n[nH]cc2Br)c(=O)n(-c2ccccc2)n1C | 7% |
| Cc1ccc(-n2nc(C)cc2NC(=O)CN2CCCN(c3ccc(C(F)(F)F)cn3)CC2)cc1 | 9% |
| Brc1ccc(Oc2ncc(CN3CCOCC3)s2)cc1 | 7% |
| O=C(NCCCN1CCOCC1)c1ccc(-c2cnc(NC3CCCCC3)nc2)cc1 | -15% |
| N#Cc1nc2c(C#N)c(N)n(CCc3ccccc3)c2nc1C#N | 92% |
| COc1cc(N2CCn3c(nc4ccccc43)C2)ccc1NC(=O)c1ccc(C)cc1 | -23% |
| CCN1C(=O)Cc2cc(NC(=O)c3ccc(Br)o3)ccc21 | 12% |
| CCn1cc(S(=O)(=O)N(C)Cc2nn(CC)cc2Cl)cn1 | 8% |
| CCN1c2cc(C(=O)N3CCCCC3)ccc2C(=O)N2CCCCC[C@H]21 | 6% |
| Cc1ccccc1C(=O)N(Cc1cccc(F)c1)c1ccc(CC(=O)NCCN2CCCCC2)cc1 | 39% |
| CC(C)(C)OC(=O)NC1CCN(c2ncc(C(=O)NCc3ccc(F)c(Cl)c3)c(N)n2)CC1 | -10% |
| Cn1cc(CN2CCC(C(=O)NCCCN3CCCCC3)CC2)c2cc(Cl)ccc21 | -8% |
| COc1cc(C(=O)Nc2[nH]c(=O)ncc2F)ccc1Cl | 68% |
| O[C@](C#CCN1CCOCC1)(c1ccccc1)C1CC1 | 14% |

| SMILES | % Inhibition |
| --- | --- |
| Cc1ccc(NS(=O)(=O)c2ccc(NC(=O)CN(c3cc(Cl)ccc3C)S(C)(=O)=O)cc2)cc1C | -13% |
| Cc1cc(CCC(=O)Nc2nnn[nH]2)ccc1Br | 10% |
| c1ccc(Oc2ccc(-c3csc4nc5ccccc5n34)cc2)cc1 | 5% |
| CCc1cc(=O)[nH]c(-n2nc(C3CC3)cc2NC(=O)C2CCCCC2)n1 | 87% |
| O=C(O)C[C@H](NC(=O)c1cscn1)c1ccc(Cl)s1 | -23% |
| CCc1ccc(NC(=O)Cc2c(C)nc3nc(-c4ccccc4C)nn3c2C)cc1 | 3% |
| COc1ccc2oc(-c3ccc(CNC(=O)c4cccnc4)cc3)nc2c1 | 6% |
| Clc1ccc(Cn2cc(CNCCCn3ccnc3)c3ccccc32)c(Cl)c1 | 100% |
| O=C(c1ccccc1Cl)N1CCC[C@H](n2cnc3ccccc3c2=O)C1 | -12% |
| C[C@@H](CNS(=O)(=O)c1ccco1)N(C)S(=O)(=O)c1ccco1 | 4% |
| Cc1ccc(S(=O)(=O)c2c(NS(=O)(=O)c3ccc(F)cc3)n(CCc3ccccc3)c3nc4ccccc4nc23)cc1 | 103% |
| O=C(CCOCC(F)(F)F)Nc1ccc2c(c1)C(=O)NC2 | -5% |
| CC[C@H](O)CN1CCC(Nc2ncnc3cc(Cl)ccc23)CC1 | 75% |
| COCCN(CC(N)=O)CC(=O)NCc1ccccc1F | 9% |
| COc1ccc(OC)c(-c2csc(N3C(=O)CC4CS(=O)(=O)CC43)n2)c1 (stereo unspecified) | 10% |
| Cn1cc(C(C(=O)O[C@@H]2C[C@@H]3CC[C@@]2(C)C3(C)C)c2cn(C)c3ccccc23)c2ccccc21 | 3% |
| COc1ccc(C)c2sc(N(CCCn3ccnc3)C(=O)Cc3ccc(F)cc3)nc12 | 85% |
| CS(=O)(=O)n1c(CCCc2ccccc2)nc2ccccc21 | 15% |
| Cc1cc(C)nc(-n2nc(-c3ccc(Cl)cc3)c3c2NC(=O)C[C@@H]3c2ccc3c(c2)OCO3)n1 | 2% |
| C[C@@H](N)C(=O)N1CCc2cc(-c3ccccc3)ccc21 | 11% |
| CC(C)[C@@H]1CC[C@H](C)C[C@H]1OC(=O)Cn1cc(-c2ccc(Cl)cc2)[n+]2c1CCC2 | 75% |
| CN1CCN(C(=O)CNC(=O)c2cccc(Cl)c2)CC1 | 8% |
| Cc1cc(Br)c2c(c1)C(O)(N1CCCC(C)C1)C(=O)N2 (stereo unspecified) | 9% |
| Cc1nnc(NC(c2cnc3ccccc3c2)[C@H]2C[C@@H](O)C2)s1 (stereo partly specified) | 12% |
| c1ncc(N2CCN3CCC[C@H]3C2)nc1OCC1CCCC1 | -16% |
| CS(=O)(=O)Nc1nc2ccc(NC(=O)c3cc(-c4ccccc4)nc4ccccc34)cc2s1 | 3% |

| SMILES | % Inhibition |
| --- | --- |
| COc1cc(CN(CC(N)=O)C(C)C)ccc1C | 9% |
| O=S1(=O)CCN(C2CCN(Cc3c(F)cccc3F)CC2)CC1 | 14% |
| CCOc1cc(C(c2c(C)n(C)n(-c3ccccc3)c2=O)c2c(C)n(C)n(-c3ccccc3)c2=O)ccc1OCc1ccccc1 | 38% |
| O=C1NCCCOc2cccc(c2)[C@H]2c3ccc(cc3CCN2C(=O)CCN2CCOCC2)Oc2ccc(O)c1c2 | 50% |
| CC1([C@@](O)(C#CC[N+]2(C)CCCCC2)c2ccccc2)CCCC1 | 43% |
| COc1cc(NC(=O)c2cc(-c3cccc4ccccc34)[nH]n2)cc(OC)c1OC | 10% |
| CC(C)(C)[C@H]1CCc2c(sc(NC(=O)C3(F)C(F)(F)C(F)(F)C(F)(F)C(F)(F)C3(F)F)c2C#N)C1 | 51% |
| CCN1CCN(c2nc3ncn(CC(=O)NCCCc4ccccc4)c(=O)c3s2)CC1 | -2% |
| CN(Cc1nnc2n1CCC2)C(=O)Cc1cccs1 | 9% |
| Cc1cc(=O)n(CC(=O)Nc2ccc(Cl)c(C(F)(F)F)c2)c(-c2ccc(F)cc2)n1 | 0% |
| CCc1c[nH]c(CNC(=O)C2(C(=O)NC3CC3)CCC2)n1 | 7% |
| Cc1ccc(C(=O)N2CCCC23CCC3)nn1 | -9% |
| O=C(NCC1CC1)c1cn[nH]c1-c1ccccc1 | 1% |
| CCN1CCN(c2cccc(NC(=O)c3ccc4[nH]c5ccccc5c(=O)c4c3)c2)CC1 | 100% |
| Cc1n(CC(=O)c2ccccc2)c2ccccc2[n+]1CC(=O)c1ccccc1 | 66% |
| CCc1ccc(C(=O)Nc2cnc(-n3ccnc3)nc2)cc1 | 29% |
| CCCN(CC(=O)N(Cc1ccccc1)Cc1ccc(C)o1)C(=O)c1ccco1 | -5% |
| Cc1ccc(-c2csc(NC(=O)c3cccc(C(=O)Nc4nc(-c5ccc(C)cc5C)cs4)n3)n2)c(C)c1 | -7% |
| CC1CCCN(C2(N3CCCC(C)C3)C(=O)Nc3ccc(F)cc32)C1 (stereo unspecified) | 19% |
| O=C(CCn1nc2ccccn2c1=O)N1CC(CC(F)F)C1 | 6% |
| Cc1cc(Cn2c(=O)n(Cc3ccccc3)c3ccncc32)on1 | 7% |
| CCn1cc(-c2nc(-c3ccccc3C)no2)c(=O)c2cc(F)c(N3CCCCC3)cc21 | 42% |
| C[C@H]1CS(=O)(=O)N(c2ccc(C(=O)Nc3ccccc3Oc3ccccc3)c(Cl)c2)C1=O | -3% |
